Data taken from PubChem BioAssay AID652017 (The Scripps Research Institute Molecular Screening Center, 2013).
In all, about 370,000 compounds went through this assay and about 3,800 (1%) were called active. Many of the other results were omitted from the sample, so actives are more common in it than they were. A number with no mark means an inactive call. No stated cut-off is given here; in the data, active means activation above about 7.8%; inactive means the rest.

Experiment: SMARCA2 (BRM) function activators, primary screen, cell-based, luminescence, high throughput (AID 652017);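 further: 0% = vehicle wells and 100% = reference activator wells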
Conditions: MG213 cells, MMTV-luciferase reporter, dexamethasone, overnight; at 9.1 µM; hits give high values

| Compound | activation |
| --- | --- |
| COc1cccc(N2CCN(CC(=O)N(C)Cc3ccc(F)cc3)CC2)c1 | -2.95% |
| Fc1ccc(/C=N/Nc2nc(-c3cccnc3)nc3ccccc23)cc1 | 11.3% (active) |
| Cc1ccc(/C=N/NC(=O)c2sccc2OCc2ccc(F)cc2)cc1 | 3.74% |
| CCc1nc2ccc(C(=O)NCCNC(C)=O)cn2c1N(CC)Cc1cccc(Br)c1 | -2.59% |
| CCC(C)Sc1nc(C)nc2c1c(=O)n(C)c(=O)n2C (stereo unspecified) | -1.47% |
| Cc1c(C#N)c(NC(=O)c2ccccc2)n(Cc2ccccc2)c1C | -1.06% |
| Cc1ccccc1OCCOc1ccc([N+](=O)[O-])cc1/C=N/n1cnnc1 | -1.85% |
| CCc1cc(C(c2ccccc2OC)N2CCOCC2)c(NC(=O)c2ccccc2)s1 (stereo unspecified) | -0.4% |
| NC(=O)c1oc2ccccc2c1NC(=O)CS(=O)(=O)c1ccccc1 | -2.91% |
| COc1cccc(CNC(=O)[C@H]2CCCN2C(=O)[C@H]2CCCN2C(=O)C2CCCCC2)c1 | -3.87% |
| CCCCOC(=O)Nc1nnc(CC(=O)NCc2ccccc2)s1 | -0.38% |
| COc1ccc(C2C(C(C)=O)=C(O)C(=O)N2c2nccs2)cc1 (stereo unspecified) | 1.1% |
| COc1ccc(CCN2C(=O)CC(N3CCC(C(N)=O)CC3)C2=O)cc1OC (stereo unspecified) | -1.41% |
| C=CCN1C(=O)[C@H](CC(=O)N2CCN(C(=O)OCC)CC2)[C@@]2(C(=O)OCC)CCCC=C12 | -0.21% |
| CCOC(=O)c1sc2nc(C)nc(SCC(N)=O)c2c1C | -1.05% |
| O=C(c1cc(-c2ccccc2O)on1)N1CCCC1 | 8.63% (active) |
| O=C(Nc1cc(=O)[nH]c2ncnn12)c1ccccc1Cl | 8.25% (active) |
| COc1ccc(CN2CC[C@H]3C=CC[C@@H](C(=O)N4CCOCC4)[C@H]3C2=O)cc1OC | 1.07% |
| COc1ccc(C(=O)N/N=c2\oc3ccccc3cc2C(N)=O)cc1 | 9.22% (active) |
| CCOC(=O)c1cnc2sccn2c1=O | -1.74% |
| N/C(=N\OC(=O)CCC1CCCCC1)c1ccccn1 | 3.7% |
| O=C(CNS(=O)(=O)c1ccccc1F)N1CCN(c2ccccn2)CC1 | -3.89% |
| CN(C)C(=S)N=c1ssc(=S)n1Cc1ccco1 | 8.22% (active) |

| Compound | activation |
| --- | --- |
| C=CS(=O)(=O)N(Cc1nnn(Cc2ccccc2)c1Br)[C@H](C(=O)OC)C(C)C | 3.93% |
| COc1cc(/C=N/NC(=O)Nc2ccccc2)ccc1OCCOc1ccccc1C | -2.07% |
| O=C(c1cc(C2CCCCN2S(=O)(=O)c2ccccc2)on1)N1CCOCC1 (stereo unspecified) | -0.23% |
| C=CCn1c(SCC(N)=O)nnc1-c1ccccc1OC | -5.95% |
| CC(C)(C)NC(=O)C(CCc1ccccc1)n1c(=O)c(-c2ccccc2)nc2ccccc21 (stereo unspecified) | 17.1% (active) |
| CN1CCC(=NNC(=O)c2ccc(N(Cc3ccc(Cl)cc3)S(C)(=O)=O)cc2)CC1 | -1.44% |
| COc1ccc(N(CC(=O)NC(C)(C)C)C(=O)c2ccco2)cc1 | -1.03% |
| O=C(Cn1[nH]c(=O)c2ccccc2c1=O)Nc1cccc(-c2nnc3n2CCCCC3)c1 | -0.49% |
| CCCC[C@H](C(=O)N(CC)c1ccccc1)[C@@H](O)c1ccc2ccccc2c1 | -2.79% |
| Cc1c(C(=O)Nc2cccc(-c3nnc4n3CCCCC4)c2)oc2ccccc12 | -1.34% |
| Nc1ccc(N=Nc2ccccc2Cl)c(N)n1 | 7.92% (active) |
| Cc1ccc(CNC(=O)COc2ccc(S(=O)(=O)NC(C)C)cc2)cc1 | -3.1% |
| C[C@@H]1CN([C@H](C)CO)C(=O)CCCn2cc(nn2)CO[C@H]1CN(C)S(=O)(=O)c1ccc(Oc2ccccc2)nc1 | -2.13% |
| Cc1ccccc1NC(=O)Cn1nnc(-c2ccccc2F)n1 | 1.3% |
| COc1ccc(-n2c(SC)nc(O)cc2=O)cc1 | -1.4% |
| CC(C)N1CCCCC(NC(=O)C(C)(C)C)C1=O (stereo unspecified) | 0.13% |
| Nc1nc(SCCOc2ccccc2)n[nH]1 | -0.38% |
| CN(C)Cc1cn(-c2ccc(-c3noc4c3C(=O)N(CC(=O)N3CCOCC3)CC4)cc2)nn1 | -2.05% |
| COC(=O)c1cc(S(=O)(=O)N2CCN(c3ccccc3C)CC2)cn1C | -6.95% |
| Cc1ccc(-n2c(SCC(=O)N3CCC(C(=O)O)CC3)nc3ccccc3c2=O)cc1C | 9% (active) |
| COC(=O)Cc1nnn2c1[C@H](C)[C@@H](OC)c1cc(Br)ccc1-2 | -2.14% |
| Cc1ccc(S(=O)(=O)c2c[nH]c3ccc(Cl)cc3c2=O)cc1 | 10.9% (active) |
| CCN(CC)CCNC(=O)c1ccc(NC(=O)c2cc(-c3ccncc3)nc3ccccc23)cc1 | 8.42% (active) |

| Compound | activation |
| --- | --- |
| O=C(CCC(=O)c1cccs1)NC1CCCCCC1 | -4.41% |
| COC(=O)C1CN(CCc2ccccc2)CCS(=O)(=O)N1Cc1ccc(F)cc1 (stereo unspecified) | 0.54% |
| Cc1nnc(NC(=O)Cn2c(=O)sc3ccccc32)s1 | 8.41% (active) |
| COCCCNC(=O)C[C@H]1C[C@@]2(C(=O)OC)C(=C[C@H](C(C)(C)C)O[C@@H]2C)N(Cc2ccc(Cl)cc2Cl)C1=O | -4% |
| Cc1ccc(SCC(=O)NC(=O)NCc2ccco2)c(C)c1 | -0.59% |
| Cc1ccc(N/C=C/C(=O)c2ccccc2)cc1C | 14.5% (active) |
| Brc1ccc2nc(-c3ccccc3)c(Cc3ccccc3)n2c1 | 3.02% |
| CC1=CC(=O)C=CC1(C)C(Cl)(Cl)Cl (stereo unspecified) | -0.07% |
| Cc1nc2ccc(NC(=O)N3CCC(c4ccccc4)C3)cc2nc1C (stereo unspecified) | -3.22% |
| CCN(CC)C(=O)c1sc2nc(-c3ccccc3)ccc2c1N | 9.84% (active) |
| CN(C)c1ccc(NC(=O)NC2CCCCN(Cc3ccc(Cl)cc3)C2=O)cc1 (stereo unspecified) | -1.53% |
| COC(=O)[C@H](C(C)C)N(CCCc1cn(Cc2ccccc2)nn1)S(=O)(=O)c1ccc(F)cc1Br | -0.98% |
| CCN(CC)C(=O)CSc1nnc(-c2cccc(OC)c2)o1 | 8.29% (active) |
| CCCCCCCCN1C(=O)[C@@H](CC(=O)NCc2ccc(C)o2)C[C@@]2(C(=O)OC)C1=C[C@H](C(C)(C)C)O[C@@H]2C | -5.88% |
| CCOC(=O)[C@]12CCCCC/C=C\1N(Cc1ccc(OC)cc1)C(=O)[C@H]2CC(=O)NCc1ccc(C)o1 | -0.44% |
| CC1CCCCC1NC(=O)CCS(=O)(=O)c1ccc2c(c1)NC(=O)CO2 (stereo unspecified) | -2.77% |
| C/C(Cn1nnc2ccccc21)=N\OC(=O)c1cc(F)c(F)cc1Cl | -0.31% |
| O=C1NC[C@H](Cc2ccc(O)cc2)N(C[C@@H]2CCCN2C[C@H](Cc2ccccc2)N2C[C@H](Cc3ccccc3)N(CC3CCCCC3)C(=O)C2=O)C1=O | -2.98% |
| COC(=O)C1=C(C)N(Cc2ccccc2C(F)(F)F)C(=NCC2CC2)NC1c1cccc(Cl)c1 (stereo unspecified) | -1.87% |
| COc1ccc(C(=O)OCCN2CCN(C3CN(Cc4cn(Cc5ccccc5F)nn4)S(=O)(=O)C3)CC2)cc1OC (stereo unspecified) | -1.26% |
| Cc1cc(C)cc(NC(=O)N2CCC(N(C)CCC(C)C)CC2)c1 | -3.63% |
| Cc1cnc(C(=O)N2CCCC(C(=O)c3ccc(C(F)(F)F)cc3)C2)cn1 (stereo unspecified) | 1.89% |
| CCCSC(=S)NC1CCS(=O)(=O)C1 (stereo unspecified) | 8.13% (active) |

| Compound | activation |
| --- | --- |
| COc1cccc(OCCOc2cccc(/C=N/n3cnnc3)c2)c1 | 10.1% (active) |
| CCCCn1c(N)c(N(CC(C)C)C(=O)c2cccc(S(=O)(=O)N3CC(C)OC(C)C3)c2)c(=O)[nH]c1=O (stereo unspecified) | -0.77% |
| COC(C(=O)Nc1ccc(S(=O)(=O)Nc2ccc(C)c(C)c2)cc1)c1ccccc1 (stereo unspecified) | -2.54% |
| COc1ccccc1CNS(=O)(=O)c1c(C)[nH]c(C)c1C(=O)N1CCCCC1 | 3.15% |
| CCOC(=O)N1CCN(Cc2nc3cc(NC(=O)CC)ccc3n2CC)CC1 | -1.94% |
| S=C(NCCC1=CCCCC1)Nc1ccccc1 | 2.03% |
| Cc1cccc(C)c1NC(=S)N(Cc1cccnc1)Cc1ccccc1Cl | -5.44% |
| COc1ccc(NC(=O)Cn2ncn3c(cc4ccccc43)c2=O)c(OC)c1OC | 1.32% |
| COc1ccc(S(=O)(=O)NC(=O)C2(C)CCN2C(=O)c2ccccc2CCc2ccccc2)cc1 (stereo unspecified) | -0.47% |
| COc1ccc(N2CCN(C(=S)Nc3ccc(S(N)(=O)=O)cc3)CC2)cc1 | -1.43% |
| COc1ccnc(NC(=S)N2CCN(c3ncc(C(F)(F)F)cc3Cl)CC2)c1 | -3.61% |
| CC(C)CC1NC(=O)c2cc(Cl)ccc2-n2c1nc1ccccc1c2=O (stereo unspecified) | -0.02% |
| COc1ccccc1Cc1c(-c2ccc(Cl)cc2)nc2ccc(Cl)cn12 | 4.42% |
| COc1ccc(NC(=O)C(C)SCc2ccccc2)cc1 (stereo unspecified) | -0.97% |
| Cc1sc2ncnc(N3CCC(C(=O)Nc4nc5ccc(Cl)cc5s4)CC3)c2c1C | 4.88% |
| NS(=O)(=O)c1ccccc1NC(=O)c1c(O)c2ccccc2[nH]c1=O | 9.94% (active) |
| O=C(COC(=O)c1cccnc1Cl)NC12CC3CC(CC(C3)C1)C2 | -0.27% |
| COc1cc(CNCc2ccc(OC)c3ccccc23)cc(OC)c1OC | -2.64% |
| C=CCC(NCCCO)c1cccc(OC)c1OC (stereo unspecified) | 2.11% |
| O=C(Nc1nc2ccc(Cl)cc2s1)c1cc(-c2ccc(Cl)cc2)nc2ccccc12 | -3.62% |
| COc1ccc2ccccc2c1CNCc1ccccn1 | 8.32% (active) |
| C1=C(CCNc2ncnc3c2cnn3-c2ccccc2)CCCC1 | 10.2% (active) |
